According to PubChem BioAssay (Tox21):
Inconclusive results are not listed. Entries that show only a call come without a potency. Calls of active or inactive are those of the source. Unless noted, the call rests on the fitted dose curve.

experiment: qHTS assay for small molecule agonists of the antioxidant response element (ARE) signaling pathway (AID 743202; active means well fitted activation curve with a large enough effect in the signal ratio in the repeat runs, not every such curve was filed as active; the % refers to the signal ratio); settings: HepG2 ARE-bla reporter, beta-lactamase FRET, 16 h; series mostly up to 73.3 µM
In short: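 An ARE-responsive beta-lactamase gene stably integrated in HepG2 cells serves as reporter. After 5 h plating and 16 h compound incubation at 37 C, fluorescence of the B/G FRET substrate was measured.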

Question: With `CC(=O)C1CCCCC1=O` (stereo not given) as the molecule, how does the Potency read?
Answer: inactive

Question: Which Potency does the source give for `C=CC(C)(CCC=C(C)C)OC(=O)CC` (stereo not given) here?
Answer: inactive

Question: With `CCCCN1C=CN(C)C1` as the molecule, how does the Potency read?
Answer: inactive

Question: Which Potency does the source give for `Cc1ccc(-c2ncc(Cl)cc2-c2ccc(S(C)(=O)=O)cc2)cn1` here?
Answer: inactive

Question: For `C=COCC1CCC(COC=C)CC1` (stereo not given), which Potency is on record?
Answer: inactive

Question: Which Potency does the source give for `O=C(CO)[C@@H](O)[C@H](O)[C@@H](O)CO` here?
Answer: inactive

Question: Which Potency does the source give for `CCCCCCCC1CCCC1=O` (stereo not given) here?
Answer: inactive

Question: With `C=CCOCC(O)CO` (stereo not given) as the molecule, how does the Potency read?
Answer: inactive

Question: With `O=C(O)Cc1csc(-c2ccc(Cl)cc2)n1` as the molecule, how does the Potency read?
Answer: inactive

Question: Which Potency does the source give for `CCC(C)(CCCC(C)C)OC(C)=O` (stereo not given) here?
Answer: inactive

Question: With `CC(=O)Oc1cccc(C)c1` as the molecule, how does the Potency read?
Answer: inactive

Question: For `[K+]`, which Potency is on record?
Answer: inactive

Question: With `CCOC(=O)COc1cc(-n2ncc(C(F)(F)F)c(C)c2=O)c(F)cc1Cl` as the molecule, how does the Potency read?
Answer: inactive

Question: Which Potency does the source give for `C=CC(=O)OCCCl` here?
Answer: inactive

Question: For `C1CCC2(CCCCO2)OC1`, which Potency is on record?
Answer: inactive

Question: For `O=C(O)CNC(=O)c1ccc(CO)o1`, which Potency is on record?
Answer: inactive

Question: For `CCCC[N+](C)(CCCC)CCCC`, which Potency is on record?
Answer: inactive

Question: For `CC(C)(N)C#N`, which Potency is on record?
Answer: inactive

Question: With `CCCCN(CCC(=O)OCC)C(C)=O` as the molecule, how does the Potency read?
Answer: inactive

Question: For `CO[Si](C)(OC)c1ccccc1`, which Potency is on record?
Answer: inactive

Question: Which Potency does the source give for `CCCCCCCCCCCCCCCCCCO` here?
Answer: inactive

Question: With `CCC1C(=O)OCC1Cc1cncn1C` (stereo not given) as the molecule, how does the Potency read?
Answer: inactive

Question: With `O=C(O)c1cc(C(=O)O)cc(C(=O)O)c1` as the molecule, how does the Potency read?
Answer: inactive

Question: For `CCCCOCCOC(=O)COc1cc(Cl)c(Cl)cc1Cl`, which Potency is on record?
Answer: inactive

Question: Which Potency does the source give for `OCCCCCO` here?
Answer: inactive

Question: With `CN(C)CCN(C)CCN(C)C` as the molecule, how does the Potency read?
Answer: inactive

Question: For `CC(=O)c1cnccn1`, which Potency is on record?
Answer: inactive

Question: Which Potency does the source give for `CCCCOC(=O)CCC(C)=O` here?
Answer: inactive

Question: For `CC(C)c1ccc2ncccc2c1`, which Potency is on record?
Answer: inactive

Question: Which Potency does the source give for `CCOC(=O)COC(=O)c1ccccc1C(=O)OCC` here?
Answer: inactive

Question: Which activation does the source give for `CCCCCCCCCCOc1cc2c(=O)c(C(=O)OCC)c[nH]c2cc1OCC` here?
Answer: -0.445% [at 8.36 µM] (inactive)

Question: Which Potency does the source give for `CCN[C@H]1C[C@H](C)S(=O)(=O)c2sc(S(N)(=O)=O)cc21` here?
Answer: inactive

experiment: qHTS assay for small molecule agonists of the antioxidant response element (ARE) signaling pathway - cell viability counter screen (AID 743203); settings: ARE-bla HepG2 viability, CellTiter-Glo luminescence, 16 h; series mostly up to 73.3 µM; further: nearly all actives have a fitted effect of over 55% in size
In short: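 Seeded at 2,000 cells/well, ARE-bla HepG2 cells were incubated 5 hrs before compound addition. After 16 hrs of treatment at 37C with 5% CO2, CellTiter-Glo reagent was added and luminescence read 30 min later.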

Question: With `CC(=O)C1CCCCC1=O` (stereo not given) as the molecule, how does the outcome read?
Answer: inactive

Question: For `C=CC(C)(CCC=C(C)C)OC(=O)CC` (stereo not given), which outcome is on record?
Answer: inactive

Question: Which outcome does the source give for `CCCCN1C=CN(C)C1` here?
Answer: inactive

Question: Which outcome does the source give for `Cc1ccc(-c2ncc(Cl)cc2-c2ccc(S(C)(=O)=O)cc2)cn1` here?
Answer: inactive

Question: With `C=COCC1CCC(COC=C)CC1` (stereo not given) as the molecule, how does the outcome read?
Answer: inactive

Question: Which outcome does the source give for `O=S(=O)(O)c1cccc(S(=O)(=O)O)c1` here?
Answer: inactive

Question: With `O=C(CO)[C@@H](O)[C@H](O)[C@@H](O)CO` as the molecule, how does the outcome read?
Answer: inactive

Question: For `CCCCCCCC1CCCC1=O` (stereo not given), which outcome is on record?
Answer: inactive

Question: For `C=CCOCC(O)CO` (stereo not given), which outcome is on record?
Answer: inactive

Question: With `O=C(O)Cc1csc(-c2ccc(Cl)cc2)n1` as the molecule, how does the outcome read?
Answer: inactive

Question: With `CCC(C)(CCCC(C)C)OC(C)=O` (stereo not given) as the molecule, how does the outcome read?
Answer: inactive

Question: With `CC(=O)Oc1cccc(C)c1` as the molecule, how does the outcome read?
Answer: inactive

Question: With `[K+]` as the molecule, how does the outcome read?
Answer: inactive

Question: For `CC(C)=CCC/C(C)=C/C#N`, which outcome is on record?
Answer: inactive

Question: Which outcome does the source give for `CCOC(=O)COc1cc(-n2ncc(C(F)(F)F)c(C)c2=O)c(F)cc1Cl` here?
Answer: inactive

Question: Which outcome does the source give for `C=CC(=O)OCCCl` here?
Answer: inactive

Question: For `C1CCC2(CCCCO2)OC1`, which outcome is on record?
Answer: inactive

Question: For `O=C(O)CNC(=O)c1ccc(CO)o1`, which outcome is on record?
Answer: inactive

Question: Which outcome does the source give for `Cc1cccc(C)c1NC(=O)CC12CCCN1CCC2` here?
Answer: inactive

Question: For `CCCC[N+](C)(CCCC)CCCC`, which outcome is on record?
Answer: inactive

Question: With `CC(C)(N)C#N` as the molecule, how does the outcome read?
Answer: inactive

Question: With `CCCCN(CCC(=O)OCC)C(C)=O` as the molecule, how does the outcome read?
Answer: inactive

Question: Which outcome does the source give for `CO[Si](C)(OC)c1ccccc1` here?
Answer: inactive

Question: For `CCCCCCCCCCCCCCCCCCO`, which outcome is on record?
Answer: inactive

Question: Which outcome does the source give for `CCC1C(=O)OCC1Cc1cncn1C` (stereo not given) here?
Answer: inactive

Question: Which outcome does the source give for `O=S(=O)(O)c1cc(O)c(O)c(S(=O)(=O)O)c1` here?
Answer: inactive

Question: Which outcome does the source give for `CCCCCC(=O)OCCc1ccccc1` here?
Answer: inactive

Question: For `O=C(O)c1cc(C(=O)O)cc(C(=O)O)c1`, which outcome is on record?
Answer: inactive

Question: With `CCCCOCCOC(=O)COc1cc(Cl)c(Cl)cc1Cl` as the molecule, how does the outcome read?
Answer: inactive

Question: For `OCCCCCO`, which outcome is on record?
Answer: inactive

Question: With `CN(C)CCN(C)CCN(C)C` as the molecule, how does the outcome read?
Answer: inactive

Question: Which outcome does the source give for `CC(=O)c1cnccn1` here?
Answer: inactive

Question: Which outcome does the source give for `CCCCOC(=O)CCC(C)=O` here?
Answer: inactive

Question: For `CC(C)c1ccc2ncccc2c1`, which outcome is on record?
Answer: inactive

Question: For `CCOC(=O)COC(=O)c1ccccc1C(=O)OCC`, which outcome is on record?
Answer: inactive

Question: For `CCCCCCCCCCOc1cc2c(=O)c(C(=O)OCC)c[nH]c2cc1OCC`, which viability change, negative = cytotoxic is on record?
Answer: -3.47% [at 8.36 µM] (inactive)

Question: For `CCN[C@H]1C[C@H](C)S(=O)(=O)c2sc(S(N)(=O)=O)cc21`, which outcome is on record?
Answer: inactive

Question: Which outcome does the source give for `CCNS(=O)(=O)c1ccc(C)cc1` here?
Answer: inactive
